Fluor 339 460 = intrinsic fluorescence of library compounds, ex339/em460 – biochemical, MLSMR library, data from DPM-DC assay, artefact control, profiling panel; fluorescence fold increase at 10 µM; compound autofluorescence, ex339/em460 nm, NADH buffer; hits give high values; 1 = no-compound wells, NADH background; actives 5.5% (n = 65,000); AID 709, 2007;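 active = at 10 µM, mean starting fluorescence two-fold or more over control wells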;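 also: signal is the first read of a kinetic run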
NADH coupling = inhibitors of PK/LDH coupling enzymes, profiling panel, artefact control, biochemical, MLSMR library; coupled PK/LDH NADH assays, four targets; IC50, µM (top dose mostly 10 µM), for the others: at the top dose inhibition; actives 0.02% (n = 65,000); AID 774, 2007;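 active = single-dose screening hits from any of four coupled enzyme assays that gave an IC50 when retested across doses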;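 also: the DPM-DC format reads NADH fluorescence rather than 340 nm absorbance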
DPM-DC inhibit = S. pneumoniae DPM-DC inhibitors, primary screen, biochemical, PK/LDH-coupled NADH fluorescence; actives 0.49% (n = 65,000); purified DPM-DC; diphosphomevalonate decarboxylase (Streptococcus pneumoniae D39); calls only at 10 µM; AID 556, 2006;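 active = the 320 compounds with the highest percent inhibition in the single-dose primary screen, excluding strongly autofluorescent ones, cut at about 32% in these data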;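 also: kinetic rate of NADH fluorescence loss reporting ADP formed by the decarboxylase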
Spn PMK inh = S. pneumoniae PMK inhibitors, primary screen, biochemical, mevalonate pathway, pilot trial included; purified PMK, PK/LDH-coupled NADH absorbance 340 nm; actives 0.49% (n = 65,000); phosphomevalonate kinase (Streptococcus pneumoniae D39); inhibition, % at 10 µM; AID 539, 2006;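 active = top-ranked compounds by inhibition in the single 10 µM screen, taking a fixed number of the strongest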;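 also: 0% = full reaction with DMSO carrier and 100% = background rate without enzyme reaction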
Abs 340nm = compound light absorbance at 340 nm, profiling panel, artefact control, biochemical, MLSMR library, data from PS, PMK, MK assays; 65,000 tested, under 10 active; compound absorbance at 340 nm, fold over control; fold change at 10 µM;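 active = at 10 µM dose, initial 340 nm absorbance at least 2 fold that of control wells; inactive = change under 2 fold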;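 also: initial absorbance extrapolated from kinetic A340 decline of NADH oxidation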
MK inhibit = S. pneumoniae MK inhibitors, primary screen, biochemical, PK/LDH-coupled NADH absorbance | AID 555, 2006 | inhibition, % at 10 µM | mevalonate kinase [Streptococcus pneumoniae D39] | actives 0.48% (n = 65,000) | purified MK, PK/LDH-coupled NADH absorbance 340 nm;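 active = ranked among the strongest by inhibition in the single 10 µM screen, a fixed top-ranked set picked for dose follow-up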
Numbers without * were called inactive; i = inactive; x = no result given; + = active, no number. A selection: hits, their analogues and other compounds. The true share with any hit is near 6.8%.

SMILES	Fluor 339 460	NADH coupling	DPM-DC inhibit	Spn PMK inh	Abs 340nm	MK inhibit
CC(C)(C)C1CCc2[nH]c3ccccc3c(=O)c2C1 (stereo not given)	1.2	0%	i	0	1.1	0
O=C(NCc1ccco1)c1cnc2n(c1=O)CCS2	1	3%	i	3	1	1
COc1ccc(Cc2c(O)nc(SC)n(C(C)=O)c2=O)cc1	1.1	5%	i	6	0.97	8
O=C(CN1CCN(C(=O)c2ccccc2F)CC1)Nc1ccc(Br)cc1	1.2	3%	i	8	1	0
O=C(Nc1ccc(Cl)cc1)Nc1ccccc1C(=O)NCc1ccco1	2.1*	7%	i	2	1.1	4
Cc1cccc(NC(=O)c2ccc(S(=O)(=O)N3CCCCC3)cc2)n1	1.1	3%	i	10	1	0
COC(=O)CSc1nc(N2CCOCC2)c2c(c1C#N)CC(C)(C)N(C)C2	2.1*	11%	i	6	1.1	13
O=C(NC1=NCCS1)c1nc(-c2ccccc2)n(-c2ccccc2)n1	1	1%	i	2	1	0
O=C(c1cnccn1)N1CCN(C/C=C/c2ccccc2)CC1	0.91	10%	i	3	1	10
Cc1cc(Oc2ccccc2)nc(-c2ccccc2)n1	0.98	2%	i	0	0.99	5
COc1ccc(CN(C(=O)c2snc(C(N)=O)c2N)C(C(=O)NC(C)(C)C)c2ccco2)cc1 (stereo not given)	2.3*	6%	i	9	1	8
COCCCNC(=O)CN(c1ccc(OC)cc1)S(=O)(=O)c1ccc(NC(C)=O)cc1	1.1	4%	i	2	1	10
CCOCC(=O)Nc1ccc(-c2cn3cccnc3n2)cc1	5.2*	7%	x	13	1.1	0
CCOc1ccc(OCC)c(C2C(C#N)=C(N)N(c3cccnc3)C3=C2C(=O)CC(C)(C)C3)c1 (stereo not given)	1.6	2%	i	0	1.1	5
CC1CCCN(C(=O)C(Cc2ccccc2)n2cccc2)C1 (stereo not given)	1.1	1%	i	4	1	0
COc1ccc2nc(/N=C(\N)NC(=O)C(C)(C)C)nc(C)c2c1	2	7%	i	6	1	2
COc1cc2ccccc2cc1C(=O)OCC(=O)N1CCOCC1	5.1*	7%	x	13	1	0
O=C(Nc1ccc(-c2nc3ncccc3o2)cc1)c1ccc(Br)o1	2	7%	x	0	1.1	8
N=C1C(c2nc3ccccc3c(=O)[nH]2)=C(O)CN1CCO	1.9	10%	i	15	1	0
COCCCn1c(-c2ccc(OC)cc2)nc2nc3ccccc3nc21	4*	2%	x	3	1.1	0
COCCn1c(=N)c(C(=O)NCc2ccco2)cc2c(=O)n3ccccc3nc21	3*	14%	i	10	1	4
CC(=O)C1=C(C)NC(C)=C(C(C)=O)C1c1ccc(-c2ccccc2Cl)o1	1.2	0%	i	0	1.1	0
Cc1nc2nc(-c3ccccc3)cn2nc1C	2.2*	4%	x	0	1.1	8
Cc1cc(/C=N/n2cnnc2)c(C)n1-c1cc(Cl)ccc1Cl	1.1	6%	i	11	1.1	2
CCOc1ccc(N2C(=O)CC(n3nc(C)cc3C)C2=O)cc1 (stereo not given)	1.1	4%	i	8	0.99	5
SMILES	Fluor 339 460	NADH coupling	DPM-DC inhibit	Spn PMK inh	Abs 340nm	MK inhibit
Cc1ccc2[nH]c(=O)c(-c3noc(-c4ccncc4)n3)cc2c1	1.2	3%	i	4	1	9
COCCNc1oc(-c2ccccc2Cl)nc1C#N	1.7	8%	i	6	1.1	5
CCOc1ccc2oc(-c3ccccc3)c(C(=O)N3CCN(C)CC3)c2c1	2.2*	0%	x	0	1.1	0
CCOCCCNC(=O)C1CCN(S(=O)(=O)N2CC(C)CC(C)C2)CC1 (stereo not given)	1	9%	i	28*	0.99	0
CCn1c(=N)c(C(=O)NC)cc2c(=O)n3cccc(C)c3nc21	3.9*	9%	x	14	1	4
Cc1cnc(-c2nnc(N(C)C(=O)C3CCCO3)s2)cn1 (stereo not given)	2.3*	20%	i	16	1	21
Cc1nc2c(ccc3nc(NC(=O)c4ccc5c(c4)OCCO5)sc32)s1	2.4*	12%	i	13	1	11
Cc1ccc(-c2nc(NC(=O)CSc3nnc(C)s3)ns2)cc1	1.1	3%	i	7	1	3
CCOC(=O)c1ccoc1CSCc1ccc(C(=O)OC)o1	1.1	3%	i	7	1	2
COc1ccc2oc(=N)c(C(=O)Nc3ccccc3)cc2c1	1.2	7%	i	11	0.98	7
O=c1c2ccccc2sn1-c1ccc(S(=O)(=O)N2CCCC2)cc1	1.2	72%	+	15	1.1	100*
Cc1cc(-c2ccccc2)nc(N2CCC(C(=O)NC(C)C)CC2)n1	3.3*	30%	+	14	0.95	0
OC(CNCC(c1ccco1)N1CCCCC1)c1ccccc1 (stereo not given)	1.2	13%	i	9	1	31
CC1(C)Oc2ccc(C(=O)NC3CCCC3)cc2N(CC(=O)NC2CCCCC2)C1=O	1.1	3%	i	9	0.97	0
CCOc1cc2[nH]c(=O)n(CC3CCC(C(=O)NCCC(C)C)CC3)c(=O)c2cc1OCC (stereo not given)	1.4	1%	i	1	1.1	3
N=c1c(S(=O)(=O)c2ccccc2)cc2c(=O)n3ccccc3nc2n1CCN1CCOCC1	3.7*	8%	x	3	1.1	13
CN1C(=O)c2cccc3c(S(=O)(=O)Nc4ccccn4)ccc1c23	1.3	6%	i	7	1.1	4
COC(=O)c1ccccc1NC(=O)c1cc(-c2cccs2)on1	2*	11%	i	15	1	8
CN(C(=O)C1CCOC1)c1nnc(C2CCOC2)s1 (stereo not given)	1.1	9%	i	27*	1	1
COc1ccc(N2CCN(C(=O)CCNS(=O)(=O)c3ccc4c(c3)CCC(=O)N4)CC2)cc1	2.1*	7%	i	13	1	8
O=C(O)c1cc(-c2ccco2)nc2ccc(Br)cc12	2.6*	14%	i	16	1.1	5
CNc1nn(-c2cccc(Cl)c2)nc1N	1.2	5%	i	16	1.1	0
CCOC(=O)c1cc2c(=O)n3cccc(C)c3nc2n(Cc2cccnc2)c1=N	2.2*	3%	x	0	1	6

Source: PubChem
